According to PMC11006913:
Substitutions are numbered along the chain they refer to.

Legend:
Assay in all cases: PBM; 200 nM protein, PBS
Conditions in all cases: dsDNA, one strand shown
[1] = target: T1, NKX2-4 (Homo sapiens, UniProt Q9H2Z4 175-261, P217L)
T1 sequence: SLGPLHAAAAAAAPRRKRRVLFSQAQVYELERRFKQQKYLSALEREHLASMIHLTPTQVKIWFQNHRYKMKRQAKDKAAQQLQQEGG

[2] = target: T2, NKX2-4 (Homo sapiens, UniProt Q9H2Z4 175-261, T231S)
T2 sequence: T1 sequence with L43P, T57S

[3] = target: T3, NKX2-4 (Homo sapiens, UniProt Q9H2Z4 175-261)
T3 sequence: T1 sequence with L43P

[4] = target: T4, NKX2-4 (Homo sapiens, UniProt Q9H2Z4 175-261, R246Q)
T4 sequence: T1 sequence with L43P, R72Q

Sequence | binding signal [1] | binding signal [2] | binding signal [3] | binding signal [4]
CCGGCTCA | 9.54 upbm affinity estimate (log intensity, higher = more binding, comparable within an allelic series) | 9.64 upbm affinity estimate (log intensity, higher = more binding, comparable within an allelic series) | 9.59 upbm affinity estimate (log intensity, higher = more binding, comparable within an allelic series) | 9.56 upbm affinity estimate (log intensity, higher = more binding, comparable within an allelic series)
GGTCGCCA | 9.68 upbm affinity estimate (log intensity, higher = more binding, comparable within an allelic series) | 9.67 upbm affinity estimate (log intensity, higher = more binding, comparable within an allelic series) | 9.7 upbm affinity estimate (log intensity, higher = more binding, comparable within an allelic series) | 9.8 upbm affinity estimate (log intensity, higher = more binding, comparable within an allelic series)
ATCCGGCC | 9.77 upbm affinity estimate (log intensity, higher = more binding, comparable within an allelic series) | 9.8 upbm affinity estimate (log intensity, higher = more binding, comparable within an allelic series) | 9.79 upbm affinity estimate (log intensity, higher = more binding, comparable within an allelic series) | 9.9 upbm affinity estimate (log intensity, higher = more binding, comparable within an allelic series)
CCGGTCGC | 9.53 upbm affinity estimate (log intensity, higher = more binding, comparable within an allelic series) | 9.41 upbm affinity estimate (log intensity, higher = more binding, comparable within an allelic series) | 9.5 upbm affinity estimate (log intensity, higher = more binding, comparable within an allelic series) | 9.51 upbm affinity estimate (log intensity, higher = more binding, comparable within an allelic series)
CTGCGCAG | 9.75 upbm affinity estimate (log intensity, higher = more binding, comparable within an allelic series) | 9.81 upbm affinity estimate (log intensity, higher = more binding, comparable within an allelic series) | 9.75 upbm affinity estimate (log intensity, higher = more binding, comparable within an allelic series) | 9.93 upbm affinity estimate (log intensity, higher = more binding, comparable within an allelic series)
CAGGCATG | 9.76 upbm affinity estimate (log intensity, higher = more binding, comparable within an allelic series) | 9.76 upbm affinity estimate (log intensity, higher = more binding, comparable within an allelic series) | 9.66 upbm affinity estimate (log intensity, higher = more binding, comparable within an allelic series) | 9.82 upbm affinity estimate (log intensity, higher = more binding, comparable within an allelic series)
CCAGTCAC | 9.45 upbm affinity estimate (log intensity, higher = more binding, comparable within an allelic series) | 9.51 upbm affinity estimate (log intensity, higher = more binding, comparable within an allelic series) | 9.45 upbm affinity estimate (log intensity, higher = more binding, comparable within an allelic series) | 9.44 upbm affinity estimate (log intensity, higher = more binding, comparable within an allelic series)
ATGAGTAC | 12.4 upbm affinity estimate (log intensity, higher = more binding, comparable within an allelic series) | 12.8 upbm affinity estimate (log intensity, higher = more binding, comparable within an allelic series) | 12.3 upbm affinity estimate (log intensity, higher = more binding, comparable within an allelic series) | 12.7 upbm affinity estimate (log intensity, higher = more binding, comparable within an allelic series)
CGATCCCG | 9.54 upbm affinity estimate (log intensity, higher = more binding, comparable within an allelic series) | 9.56 upbm affinity estimate (log intensity, higher = more binding, comparable within an allelic series) | 9.59 upbm affinity estimate (log intensity, higher = more binding, comparable within an allelic series) | 9.65 upbm affinity estimate (log intensity, higher = more binding, comparable within an allelic series)
CCGCTAGG | 9.61 upbm affinity estimate (log intensity, higher = more binding, comparable within an allelic series) | 9.55 upbm affinity estimate (log intensity, higher = more binding, comparable within an allelic series) | 9.61 upbm affinity estimate (log intensity, higher = more binding, comparable within an allelic series) | 9.6 upbm affinity estimate (log intensity, higher = more binding, comparable within an allelic series)
ATGTGCGC | 9.81 upbm affinity estimate (log intensity, higher = more binding, comparable within an allelic series) | 9.85 upbm affinity estimate (log intensity, higher = more binding, comparable within an allelic series) | 9.82 upbm affinity estimate (log intensity, higher = more binding, comparable within an allelic series) | 9.8 upbm affinity estimate (log intensity, higher = more binding, comparable within an allelic series)
GTACTCGA | 12.4 upbm affinity estimate (log intensity, higher = more binding, comparable within an allelic series) | 12.9 upbm affinity estimate (log intensity, higher = more binding, comparable within an allelic series) | 12.3 upbm affinity estimate (log intensity, higher = more binding, comparable within an allelic series) | 12.9 upbm affinity estimate (log intensity, higher = more binding, comparable within an allelic series)
ATGCGTCC | 9.7 upbm affinity estimate (log intensity, higher = more binding, comparable within an allelic series) | 9.56 upbm affinity estimate (log intensity, higher = more binding, comparable within an allelic series) | 9.58 upbm affinity estimate (log intensity, higher = more binding, comparable within an allelic series) | 9.59 upbm affinity estimate (log intensity, higher = more binding, comparable within an allelic series)
ATCGGTCC | 9.97 upbm affinity estimate (log intensity, higher = more binding, comparable within an allelic series) | 9.94 upbm affinity estimate (log intensity, higher = more binding, comparable within an allelic series) | 9.85 upbm affinity estimate (log intensity, higher = more binding, comparable within an allelic series) | 9.95 upbm affinity estimate (log intensity, higher = more binding, comparable within an allelic series)
ACTTAGCT | 11.7 upbm affinity estimate (log intensity, higher = more binding, comparable within an allelic series) | 11.8 upbm affinity estimate (log intensity, higher = more binding, comparable within an allelic series) | 11.5 upbm affinity estimate (log intensity, higher = more binding, comparable within an allelic series) | 11.9 upbm affinity estimate (log intensity, higher = more binding, comparable within an allelic series)
CACCCGTA | 9.75 upbm affinity estimate (log intensity, higher = more binding, comparable within an allelic series) | 9.83 upbm affinity estimate (log intensity, higher = more binding, comparable within an allelic series) | 9.77 upbm affinity estimate (log intensity, higher = more binding, comparable within an allelic series) | 9.74 upbm affinity estimate (log intensity, higher = more binding, comparable within an allelic series)
GTACTCAA | 12.6 upbm affinity estimate (log intensity, higher = more binding, comparable within an allelic series) | 13 upbm affinity estimate (log intensity, higher = more binding, comparable within an allelic series) | 12.5 upbm affinity estimate (log intensity, higher = more binding, comparable within an allelic series) | 13.1 upbm affinity estimate (log intensity, higher = more binding, comparable within an allelic series)
CAGTGCGC | 9.85 upbm affinity estimate (log intensity, higher = more binding, comparable within an allelic series) | 9.8 upbm affinity estimate (log intensity, higher = more binding, comparable within an allelic series) | 9.86 upbm affinity estimate (log intensity, higher = more binding, comparable within an allelic series) | 9.79 upbm affinity estimate (log intensity, higher = more binding, comparable within an allelic series)
ACGCAGTG | 9.7 upbm affinity estimate (log intensity, higher = more binding, comparable within an allelic series) | 9.67 upbm affinity estimate (log intensity, higher = more binding, comparable within an allelic series) | 9.6 upbm affinity estimate (log intensity, higher = more binding, comparable within an allelic series) | 9.5 upbm affinity estimate (log intensity, higher = more binding, comparable within an allelic series)
AGAGTGAG | 11.5 upbm affinity estimate (log intensity, higher = more binding, comparable within an allelic series) | 11.6 upbm affinity estimate (log intensity, higher = more binding, comparable within an allelic series) | 11.4 upbm affinity estimate (log intensity, higher = more binding, comparable within an allelic series) | 11.6 upbm affinity estimate (log intensity, higher = more binding, comparable within an allelic series)
ACCTGGGC | 9.66 upbm affinity estimate (log intensity, higher = more binding, comparable within an allelic series) | 9.68 upbm affinity estimate (log intensity, higher = more binding, comparable within an allelic series) | 9.7 upbm affinity estimate (log intensity, higher = more binding, comparable within an allelic series) | 9.78 upbm affinity estimate (log intensity, higher = more binding, comparable within an allelic series)
CTAGGCCA | 9.82 upbm affinity estimate (log intensity, higher = more binding, comparable within an allelic series) | 9.87 upbm affinity estimate (log intensity, higher = more binding, comparable within an allelic series) | 9.84 upbm affinity estimate (log intensity, higher = more binding, comparable within an allelic series) | 9.9 upbm affinity estimate (log intensity, higher = more binding, comparable within an allelic series)
CGTTTGGC | 9.62 upbm affinity estimate (log intensity, higher = more binding, comparable within an allelic series) | 9.4 upbm affinity estimate (log intensity, higher = more binding, comparable within an allelic series) | 9.47 upbm affinity estimate (log intensity, higher = more binding, comparable within an allelic series) | 9.6 upbm affinity estimate (log intensity, higher = more binding, comparable within an allelic series)
CCCAGACG | 9.29 upbm affinity estimate (log intensity, higher = more binding, comparable within an allelic series) | 9.36 upbm affinity estimate (log intensity, higher = more binding, comparable within an allelic series) | 9.37 upbm affinity estimate (log intensity, higher = more binding, comparable within an allelic series) | 9.46 upbm affinity estimate (log intensity, higher = more binding, comparable within an allelic series)
